PubChem BioAssay (NCATS)
Results filed as inconclusive are left out. Active and inactive are the calls of the source. Calls follow the shape of the dose curve; as a rule, active = well fitted curve in either direction with a large enough effect (not every such curve was filed as active); inconclusive = small, poorly fitted or top-dose-only effect, or another doubt; inactive = flat fitted curve, though single readings scatter.

The compounds below were run against Mitogen-activated protein kinase 10 (Mus musculus) (UniProt Q61831) (assay: JNK3 AlphaScreen Assay (AID 530;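 also: kinase came from lysate of stimulated human HepG2 cells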)). Details: JNK3 lysate, c-Jun phosphorylation; series mostly up to 57.1 µM; activity change, negative = inhibition: at the top concentration.
Description: NIH Chemical Genomics Center [NCGC]
NIH Molecular Libraries Screening Centers Network [MLSCN]
The c-jun N-terminal kinase (JNK) family are serine/threonine protein kinases that phosphorylate c-jun, a component of the transcription factor […] (AP-1). JNK kinases are members of the mitogen-activated protein kinase family including the extracellular regulated kinases and p38 kinases. Three JNK genes (JNK 1, 2, and 3) have been identified in humans so far. JNK1 and JNK2 have a broad distribution and JNK3 is primarily found in neuronal tissues and cardiac myocytes.
JNK3 has been under consideration as a target for the treatment of neurodegenerative disorders. […] JNK pathway is also involved in pathological process in a mouse model of Parkinson's disease (Xia et al., 2001).
Given these potential tissue distributions and links to neuroprotection, JNK3 inhibitors should provide useful investigational tools to study the role of this kinase in several diseases including, arthritis, stroke, myocardial infarction, ischemic injury and Parkinson's disease.
A homogeneous AlphaScreen is developed to measure the activity of JNK3. AlphaScreen is a two bead-based proximity-dependent chemical energy transfer luminescent assay platform. The phosphorylation of a biotinylated c-jun substrate by JNK3 can be detected with an antibody raised against phosphorylated c-jun. This process brings streptavidin donor beads and Protein-A acceptor beads to within a proximity range of <200 nm, and subsequently lead a chemical luminescent reaction upon exciting donor beads with 680 nm laser excitation light. Inhibition of JNK3 activity by small molecules and subsequent decrease in the antibody binding to biotinylated c-jun could attenuate or abolish this chemical luminescent reaction.
Yang DD, Kuan CY, Whitmarsh AJ, Rincon M, Zheng TS, Davis RJ, Rakic P and Flavell RA (1997) Absence of excitotoxicity-induced apoptosis in the hippocampus of mice lacking the Jnk3 gene. Nature 389:865-870. [PMID: 9349820]
Herdegen T, Claret FX, Kallunki T, Martin-Villalba A, Winter C, Hunter T, and Karin M (1998) Lasting N-terminal phosphorylation of c-Jun and activation of c-Jun N-terminal kinases after neuronal injury. J.Neurosci. 18:5124-5135. [PMID: 9651196]
Xia XG, Harding T, Weller M, Bieneman A, Uney JB and Schulz JB (2001) Gene transfer of the JNK interacting protein-1 protects dopaminergic neurons in the MPTP model of Parkinson's disease. Proc.Natl.Acad.Sci.U.S.A. 98:10433-10438.
NCGC Assay Protocol Summary:
GST-cJun (1-79) (Stratagene, La Jolla CA, #205145) was biotnylated by PerkinElmer (PerkinElmer-BioSignalInc. Montreal, Canada) and was detectable by the streptavidin Donor beads. Anti-(phospho)cJun (Ser73) antibody was from UpState (Charlottesvilles, VA, #06-659). JNK3-containing lysates were generated from HepG2 cells and pre-activated by interleukin1-beta and tumor necrosis factor alpha. All reagents were stored at -20 C before using. Phosphorylated biotinylated-GST-cJun was recognized by Anti-(phospho)cJun (Ser73) antibody and this process brings acceptor and donor beads together. Therefore JNK3 phosphorylation of cJun can be measured by Alpha reading by EnVision (PerkinElmer, Boston, MA).
The composition of kinase buffer was (in mM) 20 tris- HCl (pH 7.6) 10 MgCl2, 1 DTT, and 0.1 Na3VO4 and 0.01% Tween-20. Beads were diluted in detection buffer containing (in mM) 20 tris-HCl (pH 7.7), 20 NaCl and 80 EDTA and 0.3% BSA. The assay was performed at room temperature. All compounds were screened as titrations from 0.6 nM to 46 uM final concentration. The assay was performed in 1536-well format (white solid bottom and untreated) as follows:
Sequence,Parameter,Value,Description
1,Reagent,3 uL,Biotin-GST-cJun, Anti-(phospho)cJun and pre-activated JNK3-containing lysates
2,Compound,23 nL,Final concentration was 0.6nM to 46uM
3,Time,15 minutes,Room Temperature
4,Reagent,1 uL,ATP final concentration 10uM
6,Reagent,0.5 uL,2ng/well bead mixture
[…]
% is scaled to controls: 0 for no effect and ±100 for the full control effect.

SMILES | activity change, negative = inhibition
CCc1ccccc1OC[C@@H](O)CN[C@H]1CCCc2ccccc21 | 19% (inactive)
O=C(O)c1cc2ccccc2c(Cc2c(O)c(C(=O)O)cc3ccccc23)c1O | 3.49% [at 11.4 µM] (inactive)
COC1=CC(=O)C[C@@H](C)[C@@]12Oc1c(Cl)c(OC)cc(OC)c1C2=O | -15.8% (inactive)
NCCCC(=O)O | 4.31% (inactive)
COC(C)=O | 8.63% (inactive)
C=Cc1ccccc1 | 6.46% (inactive)
CC(=O)C1=C(O)C=C2Oc3c(C(C)=O)c(O)c(C)c(O)c3[C@]2(C)C1=O | 2.19% (inactive)
COc1ccc2[nH]c(=O)c3c(c2c1)OC(C)(C)C=C3 | -23.9% (inactive)
Cc1ccc(OC[C@H](O)[C@H](C)NC(C)C)c2c1CCC2 | 3.78% (inactive)
O=C(O)CC(O)(CC(=O)O)C(=O)O | 22% (inactive)
CCCCCCCCCC(=O)O | 27.2% (inactive)
CN(C)Cc1ccccc1 | 4.19% (inactive)
COc1cc(C[C@H]2C(=O)OC[C@@H]2Cc2ccc(OC)c(OC)c2)ccc1O | -1.54% (inactive)
